Drawing on article PMC4081100, “A DNA-binding-site landscape and regulatory network analysis for NAC transcription factors in Arabidopsis thaliana”, this text covers binding signal for eight sequences.

Assay in all cases: universal protein binding microarray (PBM); transcription factors of Arabidopsis thaliana; high values mean tight binding
The target of one test is T1, GST-ANAC092(1-176) (Arabidopsis thaliana, UniProt Q9FKA0 1-176).
T1 sequence: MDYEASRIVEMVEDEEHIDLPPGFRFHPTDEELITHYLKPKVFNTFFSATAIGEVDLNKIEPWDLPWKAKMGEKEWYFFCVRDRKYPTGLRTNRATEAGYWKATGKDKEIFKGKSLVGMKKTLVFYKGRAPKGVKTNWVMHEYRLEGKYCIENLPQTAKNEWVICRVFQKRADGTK
The following applies: protein: recombinant; tags: GST; chain copies: 2; dsDNA, one strand shown. Put shortly:
(§1)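 GST-tagged proteins (NAC-domain, full-length or DNA-binding-domain) were induced in cells, with zinc acetate supplied for zinc-finger proteins, then purified on glutathione–Sepharose 4B. Each was tested in duplicate at 200 to 500 nM final on custom all-10-mer Agilent 4 × 180K arrays rendered double-stranded by primer extension. The binding value is the normalised enrichment score (E-score) across gapped and ungapped 8-mers.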

Another test deals with GST-NTL6(1-168) (Arabidopsis thaliana, UniProt Q9SCK6 1-168). The following applies: protein: recombinant; tags: GST; chain copies: 2; dsDNA, one strand shown. The method, boiled down: as §1
GST-NTL6(1-168), sequence (Q9SCK6 1-168): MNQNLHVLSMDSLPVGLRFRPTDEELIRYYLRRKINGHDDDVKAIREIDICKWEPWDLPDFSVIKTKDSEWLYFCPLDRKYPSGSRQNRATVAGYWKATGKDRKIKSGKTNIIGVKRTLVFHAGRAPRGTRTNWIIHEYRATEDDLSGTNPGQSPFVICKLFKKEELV
The next test has as its target T2, GST-ANAC019 NAC domain (Arabidopsis thaliana, UniProt Q9C932 14-162).
T2 sequence: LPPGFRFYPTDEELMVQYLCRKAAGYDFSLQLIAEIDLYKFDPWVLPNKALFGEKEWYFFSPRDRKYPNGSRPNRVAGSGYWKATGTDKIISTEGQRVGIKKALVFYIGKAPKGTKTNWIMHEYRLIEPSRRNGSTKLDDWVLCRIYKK
The note with it: protein: recombinant; tags: GST; chain copies: 2; dsDNA, one strand shown. The method, boiled down:
as §1

In another test the target is T3, GST-ANAC055(1-171) (Arabidopsis thaliana, UniProt Q9LDY8 1-171).
T3 sequence: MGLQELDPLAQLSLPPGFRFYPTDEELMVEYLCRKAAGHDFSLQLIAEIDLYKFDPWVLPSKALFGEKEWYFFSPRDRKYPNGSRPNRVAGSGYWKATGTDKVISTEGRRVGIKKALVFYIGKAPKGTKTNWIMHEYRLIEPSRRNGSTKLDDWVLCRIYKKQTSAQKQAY
The following applies: protein: recombinant; tags: GST; chain copies: 2; dsDNA, one strand shown. The method, boiled down: as §1

A further test addresses T4, GST-ATAF1 NAC domain (Arabidopsis thaliana, UniProt Q39013 7-158).
T4 sequence: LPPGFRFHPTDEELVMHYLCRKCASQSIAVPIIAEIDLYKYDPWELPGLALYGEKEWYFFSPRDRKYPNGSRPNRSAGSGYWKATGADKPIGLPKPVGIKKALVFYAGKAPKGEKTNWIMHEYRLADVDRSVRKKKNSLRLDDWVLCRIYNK
The following applies: protein: recombinant; tags: GST; chain copies: 2; dsDNA, one strand shown. The method, boiled down:
as §1

The target of test [1] is T5, GST-ANAC092(1-285) full length (Arabidopsis thaliana, UniProt Q9FKA0 1-285).
T5 sequence: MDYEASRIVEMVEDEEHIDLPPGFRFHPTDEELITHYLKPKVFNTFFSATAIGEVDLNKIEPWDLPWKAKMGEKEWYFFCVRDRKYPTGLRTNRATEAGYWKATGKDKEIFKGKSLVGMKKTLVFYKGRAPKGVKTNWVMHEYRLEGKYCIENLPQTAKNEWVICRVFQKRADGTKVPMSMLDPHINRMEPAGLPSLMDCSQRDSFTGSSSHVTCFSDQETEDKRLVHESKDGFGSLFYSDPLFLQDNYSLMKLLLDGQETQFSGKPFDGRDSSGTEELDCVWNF
The note with it: protein: recombinant; tags: GST; chain copies: 2; dsDNA, one strand shown. Put shortly: as §1

In a further test the target is T6, GST-NST2(1-184) (Arabidopsis thaliana, UniProt Q9M274 1-184).
T6 sequence: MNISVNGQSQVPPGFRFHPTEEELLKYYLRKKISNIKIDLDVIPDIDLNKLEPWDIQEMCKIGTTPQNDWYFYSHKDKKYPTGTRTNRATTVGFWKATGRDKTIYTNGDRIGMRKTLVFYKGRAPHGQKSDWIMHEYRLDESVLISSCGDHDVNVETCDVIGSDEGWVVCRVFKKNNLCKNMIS
The note with it: protein: recombinant; tags: GST; chain copies: 2; dsDNA, one strand shown. Put shortly: as §1

Another test concerns the target T7, GST-NTL8 NAC domain (Arabidopsis thaliana, UniProt Q9XIN7 14-156).
T7 sequence: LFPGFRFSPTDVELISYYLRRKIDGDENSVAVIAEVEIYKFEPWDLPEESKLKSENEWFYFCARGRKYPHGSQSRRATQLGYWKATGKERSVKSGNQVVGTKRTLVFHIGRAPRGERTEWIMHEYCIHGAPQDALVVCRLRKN
The note with it: protein: recombinant; tags: GST; chain copies: 2; dsDNA, one strand shown. Put shortly: as §1

The next test addresses T8, GST-SND1(1-203) (Arabidopsis thaliana, UniProt Q9LPI7 1-203).
T8 sequence: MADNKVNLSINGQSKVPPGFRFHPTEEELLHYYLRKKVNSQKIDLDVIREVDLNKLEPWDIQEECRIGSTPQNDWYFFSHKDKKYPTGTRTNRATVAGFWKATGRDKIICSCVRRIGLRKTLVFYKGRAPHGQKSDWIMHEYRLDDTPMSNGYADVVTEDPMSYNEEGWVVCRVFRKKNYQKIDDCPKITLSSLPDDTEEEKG
The following applies: protein: recombinant; tags: GST; chain copies: 2; dsDNA, one strand shown. The method, boiled down:
as §1

The next test deals with T9, GST-VND7 NAC domain (Arabidopsis thaliana, UniProt Q9C8W9 9-158).
T9 sequence: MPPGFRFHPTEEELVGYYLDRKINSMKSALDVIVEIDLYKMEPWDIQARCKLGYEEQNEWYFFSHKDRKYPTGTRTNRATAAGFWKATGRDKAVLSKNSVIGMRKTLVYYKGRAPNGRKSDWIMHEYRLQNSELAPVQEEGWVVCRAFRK
The note with it: protein: recombinant; tags: GST; chain copies: 2; dsDNA, one strand shown. Put shortly: as §1

The next test concerns the target T10, GST-NAP(1-166) (Arabidopsis thaliana, UniProt O49255 1-166).
T10 sequence: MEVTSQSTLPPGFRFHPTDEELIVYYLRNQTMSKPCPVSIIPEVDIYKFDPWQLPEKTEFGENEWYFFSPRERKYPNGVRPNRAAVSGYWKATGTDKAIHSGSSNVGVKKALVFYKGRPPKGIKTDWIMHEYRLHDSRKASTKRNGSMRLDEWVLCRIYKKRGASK
The note with it: protein: recombinant; tags: GST; chain copies: 2; dsDNA, one strand shown. Put shortly: as §1

Another test has as its target GST-WRKY1(266-371) (Arabidopsis thaliana, UniProt Q9SI37 266-371). The following applies: protein: recombinant; tags: GST; dsDNA, one strand shown. The method, boiled down:
as §1

GST-WRKY1(266-371), sequence (Q9SI37 266-371): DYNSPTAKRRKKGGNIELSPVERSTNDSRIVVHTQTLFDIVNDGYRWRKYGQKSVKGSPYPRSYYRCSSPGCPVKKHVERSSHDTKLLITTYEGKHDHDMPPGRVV

For the sequence GAAGAAAC, the binding signal turned out to be 0.203 E-score in the test with GST-ANAC092(1-176); 0.295 E-score with GST-NTL6(1-168); 0.123 E-score with GST-ANAC019 NAC domain; 0.168 E-score in the test with GST-ANAC055(1-171); 0.194 E-score with GST-ATAF1 NAC domain; 0.0911 E-score in [1]. The binding signal with GST-NST2(1-184) was determined as 0.197 E-score; with GST-NTL8 NAC domain, 0.423 E-score; with GST-SND1(1-203) it was 0.126 E-score; with GST-VND7 NAC domain it was 0.0868 E-score.
Regarding ACCCCGCC, the binding signal in the test with GST-ANAC092(1-176) was determined as 0.271 E-score; with GST-NTL6(1-168), 0.182 E-score; in the test with GST-ANAC019 NAC domain, 0.295 E-score; with GST-ANAC055(1-171) it was 0.123 E-score; in the test with GST-ATAF1 NAC domain it was 0.253 E-score; in test [1], 0.264 E-score. Besides, the binding signal with GST-NAP(1-166) was determined as 0.1 E-score; in the test with GST-NST2(1-184) it was 0.213 E-score; in the test with GST-NTL8 NAC domain, 0.284 E-score; with GST-SND1(1-203) it was 0.32 E-score; with GST-VND7 NAC domain, 0.241 E-score.
Turning to CCAAGTCA, the results for the binding signal with GST-SND1(1-203) and in the test with GST-WRKY1(266-371) were 0.0686 E-score and 0.426 E-score, respectively.
For ATCGCGTA, the binding signal with GST-ANAC092(1-176) was determined as 0.261 E-score; with GST-ATAF1 NAC domain, 0.165 E-score; in test [1] it was 0.404 E-score; with GST-NAP(1-166) it was 0.149 E-score; in the test with GST-NST2(1-184), 0.211 E-score; with GST-SND1(1-203), 0.442 E-score. Moreover, in the test with GST-VND7 NAC domain, the binding signal stood at 0.104 E-score.
Regarding CGAAGCAA, the binding signal stood at 0.243 E-score in the test with GST-ANAC092(1-176); 0.325 E-score with GST-NTL6(1-168); 0.271 E-score in [1]; 0.208 E-score with GST-NST2(1-184); 0.339 E-score with GST-NTL8 NAC domain; 0.427 E-score with GST-SND1(1-203). In addition, the binding signal with GST-VND7 NAC domain came to 0.169 E-score.
For CACGCTAA, the binding signal with GST-ANAC092(1-176) was 0.453 E-score; in the test with GST-NTL6(1-168), 0.0834 E-score; with GST-ANAC019 NAC domain, 0.226 E-score; in test [1], 0.471 E-score; with GST-NST2(1-184), 0.224 E-score; in the test with GST-SND1(1-203) it was 0.415 E-score. Also, in the test with GST-VND7 NAC domain, the binding signal worked out at 0.112 E-score.
As to TGAAGGAA, the binding signal worked out at 0.108 E-score with GST-ANAC092(1-176); 0.379 E-score in the test with GST-NTL6(1-168); 0.0877 E-score with GST-ANAC019 NAC domain; 0.0856 E-score with GST-ANAC055(1-171); 0.0713 E-score with GST-ATAF1 NAC domain; 0.0772 E-score in test [1]. For the same sequence, the binding signal with GST-NST2(1-184) was determined as 0.197 E-score; with GST-NTL8 NAC domain, 0.469 E-score; with GST-SND1(1-203), 0.342 E-score; with GST-VND7 NAC domain, 0.0645 E-score.
As for GCGTCAAA, the binding signal in test [1] was 0.0819 E-score; with GST-NST2(1-184), 0.052 E-score; in the test with GST-NTL8 NAC domain it was 0.0775 E-score; with GST-SND1(1-203), 0.0924 E-score; with GST-VND7 NAC domain, 0.0799 E-score; in the test with GST-WRKY1(266-371), 0.409 E-score.
